Screening results as filed in PubChem.
Yeast superoxide = yeast age-related superoxide inhibition as caloric restriction mimetic. S. cerevisiae aged cells, superoxide DHE fluorescence; active compounds read low. AID 2690. actives 0.18% (n = 330,000). superoxide response (% of plate mean), % at 10 µM;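 active = superoxide response under a set limit, about three screen SD below normal, cut at about 65% in these data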;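 note: yeast aged for seven days with compound at 30 °C before DHE staining; 100% = average MFI of all compound-treated wells on the plate with controls excluded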
APOBEC3G inh = APOBEC3G (human) deaminase inhibition; actives 0.28% (n = 330,000); recombinant A3G, ssDNA deamination FAM/TAMRA fluorescence; Q9HC16; inhibition, % at 20 µM;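 active = inhibition of at least 40% at 20 µM, with no more than 30% in the related APOBEC3A deaminase screen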;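 note: plate controls were DMSO wells with A3G for no effect and wells lacking A3G enzyme for full effect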
Target sequence (Q9HC16 whole entry, looked up): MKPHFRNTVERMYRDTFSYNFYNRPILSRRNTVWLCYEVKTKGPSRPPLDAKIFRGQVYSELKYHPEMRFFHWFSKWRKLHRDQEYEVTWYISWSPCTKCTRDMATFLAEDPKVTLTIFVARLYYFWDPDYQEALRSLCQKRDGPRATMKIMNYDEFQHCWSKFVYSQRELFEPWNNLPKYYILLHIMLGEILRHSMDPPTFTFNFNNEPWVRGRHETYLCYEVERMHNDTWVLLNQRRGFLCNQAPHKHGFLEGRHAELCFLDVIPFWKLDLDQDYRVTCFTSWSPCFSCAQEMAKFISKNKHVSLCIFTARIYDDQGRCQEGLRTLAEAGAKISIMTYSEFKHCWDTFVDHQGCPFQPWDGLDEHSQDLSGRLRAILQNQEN
NRP1-CendR mod = alters CendR peptide binding to human NRP-1. inhibition, % at 25 µM. actives 0.85% (n = 360,000). AID 602438. FAM-RPARPAR peptide binding to NRP-1, fluorescence polarization;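 active = inhibition or corrected inhibition above about 18%, plus a signal ratio from 0.5 to 1.5, limit read from the data, passing the limit was not always enough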
APOBEC3A inh = inhibitors of human APOBEC3A DNA deaminase; P31941; recombinant A3A, FAM/TAMRA ssDNA deamination fluorescence; inhibition, % at 20 µM; actives 0.41% (n = 330,000); AID 493011;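 active = at least 40% inhibition at 20 µM here, with at most 30% in a related deaminase screen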;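 note: plate controls were A3A with DMSO for no effect and wells lacking A3A enzyme for full effect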
Target sequence (P31941 whole entry, looked up): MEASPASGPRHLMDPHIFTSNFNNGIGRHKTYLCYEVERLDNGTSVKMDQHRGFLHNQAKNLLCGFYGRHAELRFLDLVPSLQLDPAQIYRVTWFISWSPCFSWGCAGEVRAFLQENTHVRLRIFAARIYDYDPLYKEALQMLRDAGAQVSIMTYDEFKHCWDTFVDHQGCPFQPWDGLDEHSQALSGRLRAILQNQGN
ALR inh = blocks human ALR sulfhydryl oxidase activity | P55789 | purified ALR, DTT oxidation, H2O2 HRP-luminol luminescence | inhibition, % (no concentration beside the values) | actives 3.8% (n = 290,000) | AID 485317;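 active = mean replicate inhibition above about 79%, with every replicate also reaching it, limit read from the data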
PfM18AAP inh-1 = PfM18AAP enzyme inhibition | recombinant PfM18AAP, H-Glu-NHMec fluorogenic cleavage | inhibition, % at 7.35 µM | actives 1.2% (n = 290,000);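 active = inhibition above the campaign mean inhibition over all tested compounds plus 3 SD, cut at about 28% in these data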;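 note: 0% = plate median of test compound wells and 100% = 2 mM ZnCl2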
PfM18AAP inh-2 = PfM18AAP inhibition, confirmation; shares compounds with PfM18AAP inh-1; recombinant PfM18AAP, H-Glu-NHMec fluorogenic cleavage; inhibition, % at 7.35 µM; actives 28% (n = 2,400);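 active = mean inhibition over replicate wells above the hit cutoff set for the earlier primary screen, cut at about 29% in these data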;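 note: 0% = median of test compound wells and 100% = 2 mM ZnCl2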
CTSL1 confirm = Cathepsin L (human) inhibition, confirmation | shares compounds with PfM18AAP inh-1 | AID 2178 | 2,400 tested, under 10 active | purified cathepsin L1, Z-Leu-Arg-MCA fluorescence | inhibition, % at 5.96 µM;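 active = average inhibition across replicates above the hit cutoff set in the earlier primary screen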;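 note: 0% = median of test compound wells and 100% = Z-Phe-Ala-diazomethylketone 1 µM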
* marks the source's active call; other numbers are inactive results; . = no result given. Hits are enriched below; roughly 5.2% of the tested compounds scored in any of these assays.

SMILES	Yeast superoxide	APOBEC3G inh	NRP1-CendR mod	APOBEC3A inh	ALR inh	PfM18AAP inh-1	PfM18AAP inh-2	CTSL1 confirm
O=c1[nH]c(CSc2ncn[nH]2)nc2ccccc12	90.7	-5.9	-7.6	-4.6	-2.1	69.2*	72.7*	5.2
O=C1CCc2cc(OCCCCc3nnnn3C3CCCCC3)ccc2N1	92.5	-5.0	0.7	-2.1	-2.6	1.0	.	.
CC(C)C(NC(=O)c1ccc(Cl)cc1)C(=O)NC1=NCCS1 (stereo not given)	97.2	-4.4	-7.7	-2.6	-4.6	6.5	.	.
O=c1c2ccccc2nc(COc2ccccc2)n1/N=C/c1ccc(O)c(O)c1	90.0	1.0	-51.6	7.2	97.8*	52.6*	24.8	6.0
COc1cc(C(=O)N/N=C/c2ccc(OC(=O)c3ccccc3Cl)c(OC)c2)ccc1O	114.3	-7.5	5.6	-4.2	14.3	3.0	.	.
FC(F)(F)c1cccc(Oc2ccc3c(C(F)(F)F)cc(C(F)(F)F)nc3n2)c1	99.6	-5.1	-2.3	-2.3	-1.4	2.4	.	.
C=CCC(CC)C(=O)NC(=O)N1CCCc2ccccc21 (stereo not given)	98.2	-7.4	3.4	1.0	-3.4	0.1	.	.
O=C(NN=Cc1c[nH]c2ccccc12)NN=Cc1c[nH]c2ccccc12	.	.	-4.7	.	.	.	.	.
CC(=O)c1ccc(OC(=O)CCc2nc3ccccc3s2)cc1	96.5	-2.3	-22.2	1.5	92.9*	38.7*	8.3	-42.6
CCOC(=O)Cc1csc(NC(=O)c2cccnc2)n1	103.1	-0.4	0.0	3.2	-1.9	-12.6	.	.
COc1ccccc1NC(=O)c1cnc(Nc2ccccc2OC)c2ccccc12	83.3	-0.9	-8.7	2.6	-8.2	9.5	.	.
COc1ccc(-c2cn(-c3ccc(C)c(C)c3)c(=S)[nH]2)cc1OC	94.4	2.8	-0.3	1.0	6.6	31.8*	5.6	-2.4
FC(F)(F)c1cccc(NC(=S)NNC(=S)Nc2cccc(C(F)(F)F)c2)c1	103.1	-12.6	.	0.9	-0.8	3.3	.	.
Cc1ccc(N2C(=O)c3cccc4c(N)ccc(c34)C2=O)c2cccnc12	96.3	-168.4	129.8	-209.3	-1.5	-1.4	.	.
CCOC(=O)C(NC(=O)N(C)C)(Nc1sc(C)c(CC)c1C#N)C(F)(F)F (stereo not given)	102.5	-5.7	4.7	-0.8	28.4	48.9*	0.7	-1.8
COc1cnn(-c2ccccc2)c(=O)c1SCc1ccc(Cl)cc1Cl	100.8	-8.3	-3.6	-4.8	97.8*	36.1*	-29.6	-4.5
C/C(=N\NS(=O)(=O)c1ccc(Br)cc1)c1ccncc1	95.1	-2.1	-1.1	-0.7	-6.8	53.2*	13.5	-5.4
O=C(N/N=C/c1cccc(Oc2ccccc2)c1)c1ccncc1	91.6	-4.6	-8.2	4.3	-2.2	-0.3	.	.
N#Cc1c(/N=C/c2cccs2)sc2c1CCCCC2	101.9	-1.3	-7.5	0.5	94.8*	34.1*	-23.4	7.3
COc1cccc(CNC(=O)C2CCN(S(=O)(=O)c3ccc4c(c3)OCCO4)CC2)c1	94.5	-8.8	15.8	-2.7	-2.1	-7.3	.	.
Cc1ccc(S(=O)(=O)N2Cc3ccccc3CC2C(=O)Nn2cnnc2)cc1 (stereo not given)	105.4	-2.3	11.7	-4.5	0.2	41.0*	36.2*	-2.9
CCOc1c(S(=O)(=O)NC2CC(C)(C)NC(C)(C)C2)ccc(Cl)c1Cl	102.7	-2.7	8.3	0.5	-4.3	-5.3	.	.
O=C1CSC(=S)N1/N=C/c1c(F)cccc1F	83.9	-8.4	-10.7	-3.3	.	36.6*	-4.4	1.8
S=C(Nc1ccc(Cl)cc1Cl)Nn1cnnc1	87.6	-7.7	1.1	-1.1	-4.7	79.0*	77.3*	-0.3
CCOC(=O)Cc1cc(=O)n2[nH]c(-c3ccc(C)cc3)cc2n1	120.1	4.2	-8.5	6.6	3.9	-11.9	.	.
SMILES	Yeast superoxide	APOBEC3G inh	NRP1-CendR mod	APOBEC3A inh	ALR inh	PfM18AAP inh-1	PfM18AAP inh-2	CTSL1 confirm
O=C(Nc1nc(-c2ccc(F)cc2)cs1)c1cccc(N2C(=O)CCC2=O)c1	106.4	4.8	2.4	5.3	-0.9	3.6	.	.
Cc1nnc(N/N=C/c2cc(C)n(-c3ccc(F)cc3)c2C)n1N	112.3	-6.0	3.2	-1.2	-169.9	53.3*	22.9	-6.2
CCN(CC)c1ccc(N=C2C(=O)Nc3ccccc32)cc1	132.2	1.8	1.7	-4.9	94.0*	62.9*	-24.2	-0.6
O=C(CNC(=O)c1ccco1)NCC(=O)OCc1ccccc1Br	89.3	-2.9	1.2	-3.6	-15.8	-4.0	.	.
Nc1nncn1C(=O)CCCOc1ccccc1	102.2	-1.8	2.6	-1.3	3.5	35.2*	50.3*	-2.5
CC(C)C1NC(C(=O)O)Cc2c1[nH]c1ccccc21 (stereo not given)	101.2	-3.7	6.0	-4.7	-7.5	37.4*	29.2*	-1.3
NC(C(=O)O)C1CC(Cl)=NO1 (stereo not given)	99.4	-4.8	.	-1.3	8.0	-4.0	.	.
Cc1ccc(NC(=O)CO/N=C(\N)c2nonc2N)cc1C	94.9	-4.8	-0.3	-0.5	28.5	-5.8	.	.
CCN(C(=O)C(C)N1C(=O)/C(=C/c2ccco2)SC1=S)C1CCS(=O)(=O)C1 (stereo not given)	102.4	31.5	-40.3	63.5	-19.8	43.2*	-43.1	2.4
O=C1CSC(=S)N1/N=C/c1cccc(C(F)(F)F)c1	84.9	9.9	2.1	2.9	2.0	39.5*	-6.3	-4.2
CCS(=O)(=O)Nc1cccc(-c2ccc3nnc(-c4cccnc4)n3n2)c1	92.7	0.8	-28.5	-5.2	.	2.7	.	.
NC(=O)c1c(NC(=O)c2ccccc2C(=O)O)sc2c1CCCC2	106.7	-7.5	-0.2	-4.2	18.5	7.8	.	.
O=C(O)c1ccc(N/N=C/c2c(F)cccc2Cl)cc1	98.5	-8.5	-0.2	-5.0	42.0	38.6*	-9.1	5.4
COc1ccc(S(=O)(=O)N2CCN(C(=O)C3CC3)CC2)cc1	94.0	-9.0	6.7	-3.9	7.8	4.2	.	.
O=C(CSc1n[nH]c(-c2ccccc2)n1)c1ccc(O)c(O)c1	97.1	-0.2	-43.7	0.1	98.8*	59.7*	36.1*	0.3
O=C(Cn1nnc2ccccc21)OCC(=O)c1ccccc1	94.7	0.2	-4.6	5.7	-3.9	2.7	.	.
O=C(COc1ccc(OCc2ccccc2)cc1)NN=C1CCCC1	111.8	-5.1	6.2	-4.4	.	0.1	.	.
COCCSc1ccccc1C(=O)NCCCn1ccnc1	103.3	5.0	10.4	3.7	-3.4	35.8*	-25.0	-1.2
CCN(CC)S(=O)(=O)c1cc([N+](=O)[O-])ccc1NNC(=O)Nc1ccc(Cl)c(Cl)c1	101.7	-1.6	9.5	-1.2	-1.5	50.5*	13.4	5.2
Cc1ccc(N2CCN(C(=S)c3ccc(N(C)C)cc3)CC2)cc1	98.3	1.3	-14.6	-5.6	17.6	9.2	.	.
Fc1ccccc1NC(=S)Nn1cnnc1	99.4	10.3	7.4	0.7	0.2	75.2*	54.5*	-5.1
